Sa growth 42C: S. aureus growth inhibition at 42 and 30 °C, primary screen, LtaS inhibitor project, RN4220, two temperatures. OD600, 20 h, 42 °C; active compounds read low. 0.53% of 170,000 active. relative growth, % (no concentration beside the values);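 active means relative growth at most 50% at the other temperature and 20+ points below 30 °C, or under 10% at both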
S aureus helic: inhibitors of S. aureus replicative helicase, primary screen, biochemical, fluorescence unwinding readout | replicative DNA helicase (DnaC/DnaB), Staphylococcus aureus | purified S. aureus helicase, fluorescence unwinding assay | inhibition, % (concentration not given with the values) | 0.05% of 120,000 active; in the data active means inhibition above about 25%, passing the limit was not always enough;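 further: 0% = mean of negative control wells and 100% = mean of positive control wells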
* marks the source's active call; other numbers are inactive results; . = no result given. This is one part of a sample in which hits are shown more often than they occur.

SMILES | Sa growth 42C | S aureus helic
FC(F)(F)c1nc(SCc2ccc(Cl)cc2Cl)n[nH]1 | -0.8* | .
COc1ccc2[nH]c3c(=O)n(CCCCC(=O)N4CCN(c5ncccn5)CC4)c(=S)[nH]c3c2c1 | 97.1 | -3.0
CCCCc1oc2ccccc2c1C(=O)c1ccc(O)cc1 | 32.1 | 4.0
CC(=O)N1CCC2(CC1)CC(=O)c1cc(OCC(=O)NCc3ccccc3)ccc1O2 | 93.4 | 13.0
O=C(O)CSc1nnc(NC2CCCCC2)s1 | 77.3 | 5.0
C/C(=N\OC(=O)c1ccc(C(F)(F)F)cc1)c1ccc[nH]1 | -0.3* | 6.0
Cn1nc(C(=O)N2CCCc3ccccc32)c2ccccc2c1=O | 93.8 | -1.0
COc1ccc(NC(=O)CC(CC(=O)O)c2ccccc2)cc1 (stereo not given) | 97.5 | .
CCCCc1cc(=O)oc2cc(C)cc(O)c12 | 27.2 | 2.0
CCc1ccc(OCc2nnc(SCC(=O)NC)n2CC(C)C)cc1 | 99.2 | -8.0
COC(=O)[C@@H]1CC(=O)O[C@H](C)C/C=C/C=C/[C@H](O)[C@H](C)C[C@H](CC=O)[C@H](OC2O[C@H](C)[C@@H](OC3C[C@@](C)(O)[C@@H](OC(=O)CC(C)C)[C@H](C)O3)[C@H](N(C)C)[C@H]2O)[C@H]1OC (stereo not given in full) | -0.6* | .
Cc1nnc(SCC(=O)NC2CCCCCC2)[nH]c1=O | 0.2* | 12.0
CCn1c(SCc2cccc(C)c2)nnc1C(C)NC(=O)c1ccccc1 (stereo not given) | 100.3 | 18.0
N#C/C(=C(/O)COc1ccccc1)c1nc2ccccc2s1 | 81.2 | 12.0
CC1(C)CC(O)CC(C)(C)N1CC(O)COC1CCCCC1 (stereo not given) | 81.9 | -1.0
COc1ccc(N(C(=O)Nc2ccccc2N)C(C)C2C(C)(C)C2(C)C)cc1 (stereo not given) | 92.8 | 0.0
CN(C)c1ccc(/C=N/n2cnnc2)cc1 | 89.4 | -23.0
O=C(O)CCN(C(=O)C1C2C=CC(C2)C1C(=O)O)c1ccccc1 (stereo not given) | 88.3 | 1.0
Cc1ccnc(SCC(=O)/C=C2\N(C)c3ccccc3C2(C)C)n1 | 119.8 | -16.0
COc1ccc(-c2nnn(CC(=O)N(c3ccccc3)C(C(=O)NC3CCCC3)c3ccco3)n2)cc1 (stereo not given) | 47.5* | 17.0
Cc1ccc(N)c(C(O)(C(F)(F)F)C(F)(F)F)c1 | . | 16.0
Cc1noc(C)c1COC(=O)/C=C/c1ccc2c(c1)OCO2 | 102.5 | 0.0
COc1cccc(OC)c1/C(O)=C(\C#N)c1nc2ccccc2s1 | 1.4* | 1.0
CC(=O)Nc1ccc(F)cc1NC=C(C#N)C#N | 85.3 | -9.0
Cc1ccc(C(=O)C2C(=O)C=C(c3ccc(C)cc3)OC2=O)cc1 (stereo not given) | 123.0 | 5.0
SMILES | Sa growth 42C | S aureus helic
COc1ccc(NC(=O)c2c(NCc3ccc(C)o3)sc3c2CCCC3)cc1 | 80.3 | 12.0
Oc1c(Cl)cc(Cl)cc1Sc1cc(Cl)cc(Cl)c1O | -0.6* | .
CCC(C(=O)Nc1ccccc1OC)n1c(C(=O)OC)cc2oc(C)cc21 (stereo not given) | 110.0 | 13.0
O=C(CSc1nnc(-c2ccc(Cl)cc2)o1)c1ccc(Cl)cc1 | 109.3 | 3.0
CCC[C@@H]1C[C@@H](C(=O)N[C@@H]([C@H]2O[C@H](SC)[C@H](O)[C@@H](O)[C@H]2O)[C@H](C)Cl)N(C)C1 | -0.8* | .
O=C(OCCn1ccnc1)c1ccc(-c2ccccc2)cc1 | 3.0* | 9.0
FC(F)(F)c1c[nH]c(=S)c(C(F)(F)F)c1 | 7.9* | .

Screening data (PubChem BioAssay)
